Data published in PubChem BioAssay AID1224852 (National Center for Advancing Translational Sciences (NCATS), 2016).
Results filed as inconclusive are left out. A number with no mark means an inactive call. The call rests on the fitted dose curve; in most records, active means well fitted curve in the direction sought with a large enough effect (not every such curve was filed as active); inconclusive means small, poorly fitted or top-dose-only effect, or effect the other way, or another doubt; inactive means no such curve, though single readings can be large or run the other way.

Assay: Cell viability assay for measurement of the protective activity of small molecules against cell death caused by Zika virus infection in human neural progenitor cells (hNPCs);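 further: 0% = ZIKV-infected cells without compound and 100% = uninfected cells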
Settings: hNPC ZIKV-induced death protection, ATP luminescence, 72 h; series mostly up to 46.1 µM; protection, negative = more death: at the top concentration
Summary of the method: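 Human neural progenitor cells pretreated 1 h with compounds, then infected with Zika virus at 2 FFU/cell for 72 h at 37 C. Viability read as ATP-content luminescence; values are percent inhibition of the virus-induced viability loss.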

SMILES | protection, negative = more death
CN(C)c1ccc(N=NS(=O)(=O)O)cc1 | -43.6% [at 88.3 µM]
CC(=O)Oc1ccccc1C(=O)Nc1ncc([N+](=O)[O-])s1 | -68.9% [at 88.3 µM]
NC(=O)c1cccc2[nH]c(-c3ccc([C@H]4CCCN4)cc3F)nc12 | -66.1%
O=C(O)[C@H](CC(=O)N1C[C@@H]2CCCC[C@H]2C1)Cc1ccccc1 | 13.4%
O=C(C=CC=Cc1ccc2c(c1)OCO2)N1CCCCC1 | -34.5%
CN(C)CCCSc1ccccc1NC(=O)/C=C/c1ccccc1 | 8.23%
O=c1[nH]nc(Sc2ncc([N+](=O)[O-])s2)n1-c1ccc2c(c1)OCCO2 | -79.3%
O=S(=O)(O)c1ccc2nc(-c3ccccc3)[nH]c2c1 | 2.17%
O=C(Oc1ccccc1)c1cccc(C(=O)Oc2ccccc2)c1 | -16.5% [at 96.3 µM]
O=C1c2ccccc2C(=O)c2c(NCCc3ccc(O)cc3)ccc(NCCc3ccc(O)cc3)c21 | -66.2%
CCCCCCCC/C=C/C(=O)O | -1.9%
COc1ccnc2c1CCCCC2S(=O)c1nc2ccccc2[nH]1 (configuration not stated) | -42.6%
